Source: PubChem BioAssay AID1159580 (chemical genetic matrix, 2015)
The whole screen tested about 5,500 compounds, of which about 2,000 (36%) were called active. Roughly 18% stayed inconclusive and do not appear here. Cut-off read from the data, not from the text of the source: active = normalized growth mostly below about 0.91 (no sharp cut-off); inconclusive = no clear call, values can overlap the other calls; inactive = mostly above about 0.92. The list shows a part of the results.

Assay: chemical genetic growth profiling, strain panel (AID 1159580);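 note: tested at 20 µM; growth read once vehicle control cultures reached saturation at 30 °C; 1 = growth at the plate median or of vehicle wells; lower values mean less growth of the strain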
Settings: S. cerevisiae deletion strains, growth OD

Measured: normalized growth

O=C1Nc2ccccc2/C1=C\c1c[nH]c2ccccc12
active: locus YAR019C, strain CDC15, hits give low values 0.472 | locus YBL105C, strain PKC1, hits give low values 0.627 | locus YBR136W, strain MEC1, hits give low values 0.88 | locus YBR160W, strain CDC28, hits give low values 0.843 | locus YDL017W, strain CDC7, hits give low values 0.717 | locus YDL101C, strain DUN1, hits give low values 0.491 | locus YDL132W, strain cdc53, hits give low values 0.628 | locus YDL214C, strain PRR2, hits give low values 0.289 | locus YDR052C, strain DBF4, hits give low values 0.91 | locus YDR054C, strain cdc34, hits give low values 0.432 | locus YDR226W, strain ADK1, hits give low values 0.84 | locus YDR477W, strain SNF1, hits give low values 0.135 | locus YER123W, strain YCK3, hits give low values 0.249 | locus YER133W, strain GLC7, hits give low values 0.202 | locus YFL009W, strain cdc4, hits give low values 0.526 | locus YFL029C, strain CAK1, hits give low values 0.472 | locus YFR003C, strain YPI1, hits give low values 0.894 | locus YFR019W, strain FAB1, hits give low values 0.168 | locus YFR028C, strain CDC14, hits give low values 0.753 | locus YGR040W, strain KSS1, hits give low values 0.164 | locus YGR052W, strain FMP48, hits give low values 0.126 | locus YGR092W, strain DBF2, hits give low values 0.109 | locus YHR030C, strain SLT2, hits give low values 0.101 | locus YHR079C, strain IRE1, hits give low values 0.1 | locus YHR082C, strain KSP1, hits give low values 0.136 | locus YHR205W, strain SCH9, hits give low values 0.0414 | locus YIL147C, strain SLN1, hits give low values 0.814 | locus YJL095W, strain BCK1, hits give low values 0.0968 | locus YJL157C, strain FAR1, hits give low values 0.239 | locus YJR066W, strain TOR1 (second series), hits give low values 0.111 | locus YJR066W, strain TOR1, hits give low values 0.111 | locus YKL048C, strain ELM1, hits give low values 0.325 | locus YKL067W, strain YNK1, hits give low values 0.407 | locus YKL101W, strain HSL1, hits give low values 0.242 | locus YKL193C, strain SDS22, hits give low values 0.618 | locus YKL203C, strain TOR2, hits give low values 0.123 | locus YLR113W, strain HOG1, hits give low values 0.118 | locus YLR133W, strain CKI1, hits give low values 0.19 | locus YLR403W, strain SFP1, hits give low values 0.108 | locus YML070W, strain DAK1, hits give low values 0.219 | locus YMR001C, strain CDC5, hits give low values 0.781 | locus YMR205C, strain PFK2 (second series), hits give low values 0.401 | locus YMR277W, strain FCP1, hits give low values 0.548 | locus YNL006W, strain LST8, hits give low values 0.454 | locus YNL020C, strain ARK1, hits give low values 0.19 | locus YNL161W, strain CBK1, hits give low values 0.639 | locus YNL183C, strain NPR1, hits give low values 0.133 | locus YNL207W, strain RIO2, hits give low values 0.605 | locus YNL222W, strain SSU72, hits give low values 0.674 | locus YNL307C, strain MCK1 (second series), hits give low values 0.134 | locus YOL078W, strain AVO1, hits give low values 0.609 | locus YOL136C, strain PFK27, hits give low values 0.254 | locus YOR061W, strain CKA2, hits give low values 0.244 | locus YOR119C, strain RIO1, hits give low values 0.154 | locus YOR231W, strain MKK1, hits give low values 0.125 | locus YOR329C, strain SCD5, hits give low values 0.612 | locus YPL031C, strain PHO85, hits give low values 0.112 | locus YPL153C, strain RAD53, hits give low values 0.124 | locus YPL204W, strain HRR25, hits give low values 0.125 | locus YPL209C, strain IPL1, hits give low values 0.694 | locus YPL256C, strain CLN2, hits give low values 0.128 | locus YPR025C, strain CCL1, hits give low values 0.753 | locus YPR106W, strain ISR1, hits give low values 0.863 | strain NNK1, hits give low values 0.527 | strain TSCII, hits give low values 0.384
inactive: locus YBR135W, strain CKS1, hits give low values 0.926 | locus YDL028C, strain MPS1, hits give low values 0.927 | locus YDL108W, strain KIN28, hits give low values 0.924 | locus YJR016C, strain ILV3, hits give low values 0.914 | locus YPR111W, strain DBF20, hits give low values 0.93
